The text below walks through data of PubChem BioAssay (NCI).

About 83,000 compounds went through this panel and 20% of them were active in at least one assay; those are over-represented in the sample as a whole.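 Testing used 96-well plates and a 48-hour single-concentration exposure. Example: -40 means 40% of the starting cells died.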 Values without a mark were called inactive. The source made the active and inactive calls. Rule for the calls: active = growth percent below 10; inactive = the rest.

Test systems include SR leukemia; OVCAR-8 ovarian; OVCAR-5 ovarian; OVCAR-4 ovarian; SK-OV-3 ovarian; IGROV1 ovarian; OVCAR-3 ovarian; HS 578T breast; NCI/ADR-RES ovarian.
Holding throughout (test): NCI-60 one-dose screen, 48 h (100 = growth as untreated, 0 = no growth, -100 = all killed)
What all share (settings): 10 µM unless noted

In the case of `CC(=O)c1c(C)nc(SCC(=O)Nc2cccc(O)c2)n1-c1ccc(Cl)cc1`, the growth was 103% in the experiment with SR leukemia; 99.8% in the experiment on OVCAR-8 ovarian; 104% with OVCAR-5 ovarian; 89.1% in the experiment on OVCAR-4 ovarian; 104% in the experiment on SK-OV-3 ovarian; 99% in the experiment with IGROV1 ovarian. The figures for the growth in the experiment on OVCAR-3 ovarian, in the experiment on HS 578T breast and in the experiment on NCI/ADR-RES ovarian were 103%, 82.1% and 98.9%, respectively.
On to `CNC(=O)c1[nH]cc(-c2ccc(OC)cc2)c1-c1cc(OC)c2c(c1OC)OCO2`, for which the growth in the experiment on SR leukemia was 102%; with OVCAR-8 ovarian, 98.7%; with OVCAR-5 ovarian, 95.8%; in the experiment with OVCAR-4 ovarian, 96.4%; in the experiment with SK-OV-3 ovarian, 99.9%; with IGROV1 ovarian, 87.4%. Besides, the values for the growth with OVCAR-3 ovarian, with HS 578T breast and in the experiment with NCI/ADR-RES ovarian were 100%, 115% and 95.8%, respectively.
As for `CCCC/C(CC)=N\NS(=O)(=O)c1ccc([N+](=O)[O-])cc1`, the growth is 97.5% in the experiment on SR leukemia; 100% in the experiment with OVCAR-8 ovarian; 94.6% in the experiment with OVCAR-5 ovarian; 100% in the experiment on OVCAR-4 ovarian; 95.9% in the experiment on SK-OV-3 ovarian; 105% in the experiment with IGROV1 ovarian. The growth in the experiment on OVCAR-3 ovarian was 107%; in the experiment with HS 578T breast it was 103%; in the experiment with NCI/ADR-RES ovarian, 104%.
`CCCCCCC12CCC(=O)N1CCc1cncn12` (configuration not stated): the growth with SR leukemia is 116%; in the experiment with OVCAR-8 ovarian, 101%; in the experiment on OVCAR-4 ovarian, 119%; in the experiment with SK-OV-3 ovarian, 99.2%; in the experiment on IGROV1 ovarian it was 105%; in the experiment on OVCAR-3 ovarian it was 118%. Further, the growth with HS 578T breast was 112%; with NCI/ADR-RES ovarian, 104%.
Take `COc1ccc(Nc2nc(-c3cc(O)c(C)c(C)c3O)cs2)cc1`: the growth was 37.1% in the experiment on SR leukemia; 70.7% with OVCAR-8 ovarian; 103% with OVCAR-5 ovarian; 73.7% in the experiment on OVCAR-4 ovarian; 71.3% in the experiment on SK-OV-3 ovarian; 66.5% in the experiment on IGROV1 ovarian. The growth was 10.5% in the experiment with OVCAR-3 ovarian and 23% in the experiment on NCI/ADR-RES ovarian.
In the case of `Oc1c(Br)cc(Br)c2ccc(Cn3cc(-c4ccc(C(F)(F)F)cc4)nn3)nc12`, the growth in the experiment with SR leukemia is -22.9% (active); in the experiment on OVCAR-8 ovarian it was 59.5%; with OVCAR-4 ovarian, 54%; in the experiment on SK-OV-3 ovarian, 110%; in the experiment on IGROV1 ovarian it was 79.6%; in the experiment on OVCAR-3 ovarian, -7.84% (active). Further, the values for the growth in the experiment with HS 578T breast and in the experiment on NCI/ADR-RES ovarian were 101% and 105%, respectively.
As to `O=C(O)c1cn(C2CC2)c2cc(N3CCN(Cc4ccc5ccccc5c4O)CC3)c(F)cc2c1=O`, the growth was 6.63% (active) with SR leukemia; 14.4% with OVCAR-8 ovarian; 51% in the experiment with OVCAR-5 ovarian; 32.5% with OVCAR-4 ovarian; 49.7% with SK-OV-3 ovarian; -26.2% (active) in the experiment on OVCAR-3 ovarian. Further, the growth with HS 578T breast is -1.88% (active); with NCI/ADR-RES ovarian, 48%.
For `CN(C)c1ccc(C(=O)OCCCCCCl)cc1`, the growth in the experiment on SR leukemia is 89.4%; in the experiment on OVCAR-8 ovarian it was 106%; in the experiment on OVCAR-5 ovarian it was 75.6%; in the experiment on OVCAR-4 ovarian, 95.4%; with SK-OV-3 ovarian, 102%; in the experiment on IGROV1 ovarian, 101%. Further, the growth is 95.4% in the experiment with OVCAR-3 ovarian, 103% with HS 578T breast and 97.6% in the experiment on NCI/ADR-RES ovarian.
On to `Cc1ccc2c(n1)C(=O)C(Br)=C(CC(C)C)C2=O`, for which the growth with SR leukemia is 17%; in the experiment with OVCAR-8 ovarian it was 97.6%; in the experiment on OVCAR-5 ovarian, 102%; in the experiment with OVCAR-4 ovarian, 104%; with SK-OV-3 ovarian, 101%; in the experiment on OVCAR-3 ovarian, 53.1%. Besides, the growth in the experiment with NCI/ADR-RES ovarian was 98.4%.
`Cc1ccc(C[P+](c2ccccc2)(c2ccccc2)c2ccccc2)cc1`: the growth was -3.87% (active) in the experiment on SR leukemia; 15.6% with OVCAR-8 ovarian; 7.45% (active) with OVCAR-5 ovarian; 1.45% (active) with OVCAR-4 ovarian; 6.84% (active) in the experiment with SK-OV-3 ovarian; 18.7% with IGROV1 ovarian. Moreover, the results for the growth in the experiment on OVCAR-3 ovarian, with HS 578T breast and in the experiment on NCI/ADR-RES ovarian were 5.95% (active), 8.62% (active) and 93.5%, respectively.
Take `COc1ccc(/C=N\Nc2nc(SCCC(C)C)nc(-c3ccc(OC)cc3)c2C#N)cc1`: the growth with SR leukemia was 4.53% (active); in the experiment with OVCAR-8 ovarian, 39.5%; in the experiment with OVCAR-4 ovarian, -57.2% (active); in the experiment on SK-OV-3 ovarian it was 56.9%; with IGROV1 ovarian, 34.5%; with OVCAR-3 ovarian, 12.8%. For the same compound, the growth in the experiment on NCI/ADR-RES ovarian is 74.8%.
With `CCOC(=O)c1c2c(n3cccc(F)c13)C(=O)c1ncccc1C2=O`, the growth with SR leukemia was 20.5%; in the experiment on OVCAR-8 ovarian it was 19.3%; with OVCAR-5 ovarian it was 44.3%; with OVCAR-4 ovarian, 24.4%; with SK-OV-3 ovarian, -4.82% (active); with IGROV1 ovarian, 34.4%. The results for the growth with OVCAR-3 ovarian, in the experiment with HS 578T breast and in the experiment with NCI/ADR-RES ovarian were -11.1% (active), 31.5% and 18.7%, respectively.
Consider `Nc1ncnc2c1c(-c1cccc(Cl)c1)nn2CC(=O)N1CCOCC1`, for which the growth was 116% in the experiment with SR leukemia; 102% in the experiment on OVCAR-8 ovarian; 101% in the experiment on OVCAR-5 ovarian; 96.6% in the experiment with OVCAR-4 ovarian; 109% with SK-OV-3 ovarian; 99.2% in the experiment on IGROV1 ovarian. In addition, the growth was 106% with OVCAR-3 ovarian, 103% with HS 578T breast and 103% in the experiment with NCI/ADR-RES ovarian.
For the compound `CS(=O)(=O)Nc1cc(-c2ccc3ncnc(Nc4ccc5c(cnn5Cc5ccc(F)cc5)c4)c3c2)cnc1Cl`, the growth was 34% in the experiment on SR leukemia; 67.9% in the experiment with OVCAR-8 ovarian; 44.7% with OVCAR-5 ovarian; 71% with OVCAR-4 ovarian; 47.5% with SK-OV-3 ovarian; -15.7% (active) in the experiment with IGROV1 ovarian. In addition, the figures for the growth in the experiment with OVCAR-3 ovarian, in the experiment with HS 578T breast and in the experiment with NCI/ADR-RES ovarian were 9.71% (active), -9.56% (active) and 90%, respectively.
For the compound `C=C(C)[C@@H]1CC[C@]2(C(=O)O)CC[C@]3(C)[C@H](CC[C@@H]4[C@@]5(C)CCC(NC(=O)c6cccc(OC(C)=O)c6OC(C)=O)C(C)(C)[C@@H]5CC[C@]43C)[C@@H]12` (some centres not stated), the growth with SR leukemia was 3.23% (active); in the experiment on OVCAR-8 ovarian, 10.7%; in the experiment with OVCAR-5 ovarian, 1.76% (active); in the experiment on OVCAR-4 ovarian, 12.9%; with SK-OV-3 ovarian it was 6.71% (active); with IGROV1 ovarian it was 5.12% (active). Moreover, the growth in the experiment on OVCAR-3 ovarian was 11.8%; with HS 578T breast it was 15.8%; in the experiment with NCI/ADR-RES ovarian it was 8.44% (active).
